From PubChem
HT1080-NT tox = kills 2HG-producing HT-1080-NT fibrosarcoma cells. Potency, µM (top dose mostly 46.1 µM), inactives show at the highest dose activity, negative = less viability, usual class: cytotoxic. 360,000 tested, 1.6% active. HT-1080-NT fibrosarcoma viability, CellTiter-Glo ATP luminescence, 48 h;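 note: NT is the 2HG producing partner of a matched IDH1 knockdown line; potency is the fitted concentration of half-maximal effect; 0% = DMSO-treated cells and -100% = media-only wells without cells; nearly all actives have a fitted effect of over 55% in size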
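Viability of the 2HG-overproducing fibrosarcoma line after 48 hours of compound exposure at 37 degrees C was determined by luminescence with CellTiter-Glo, and concentration-effect curves were then fitted and categorized.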
IL-1B inflam inh = inhibitors of inflammasome signaling (IL-1 beta secretion) | THP-1 LPS/ATP IL-1B secretion, AlphaLISA, 16 h; stronger effect = lower value | 360,000 tested, 4.7% active | AID 743279 | activity change, % at 57.5 µM; in the data active = activity change below about -50%; inconclusive = mostly about -30% to -49%
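THP-1 cells pretreated 1 hr with compounds (up to 57.5 uM final), then stimulated with LPS (250 ng/mL final) plus ATP (1.25 mM final); secreted IL-1B measured by AlphaLISA after 16 hr, decreased signal indicating inhibition.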
HT1080 IDH1KD tx = HT-1080 IDH1 knockdown cell toxicity (counter line); HT-1080 IDH1 knockdown viability, ATP luminescence, 48 h; Potency, µM (top dose mostly 46.1 µM), without a hit: at the highest dose activity, negative = toxicity, usual class: cytotoxic; 360,000 tested, 2% active;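 note: potency is the fitted concentration of half-maximal effect; 0% = DMSO wells and -100% = cell-free medium wells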
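IDH1KD HT-1080 cells, 750/well, RPMI + 5% FBS; compound pinned after 2 h settling; 48 h, 37 °C; CellTiter-Glo luminescence; % activity normalised to DMSO and no-cell wells; curves fitted, classed by r2 and efficacy.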
KB-V1 MDR tox = KB-V1 MDR subline cytotoxicity | AID 1347076 | Potency, µM (series often up to 46.1 µM), hits mostly cytotoxic | 400,000 tested, 3.4% active | KB-V1 MDR cells viability, CellTiter-Glo, 72 h; note: potency is the fitted concentration of half-maximal effect; nearly all actives have a fitted effect of over 60% in size
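Cells of the MDR subline KB-V1 are plated, dosed with compound at multiple concentrations, and incubated 72 h at 37 degrees C; CellTiter-Glo is then added and luminescence read after 10 min.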
KB-3-1 tox = kills parental KB-3-1 adenocarcinoma cells. AID 1347075. Potency, µM (titrated, usually from 46.1 µM), most hits filed as cytotoxic. 400,000 tested, 1.4% active. KB-3-1 viability, CellTiter-Glo ATP luminescence, 72 h; note: potency is the fitted concentration of half-maximal effect; nearly all actives have a fitted effect of over 60% in size
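Cells are dispensed, compounds pinned in, plates held at 37 °C for 72 h, then CellTiter-Glo is added and luminescence read after 10 minutes. Cell line: parental KB-3-1 in phenol-red-free DMEM, 10% FBS.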
Active calls of the source: *; i = inactive; ? = inconclusive; · = no result given; ! = a repeat was not active. Most compounds without a hit are left out; they make up all but 8.8% or so of the library. Unless noted, calls come from the whole dose curve; as a rule, active = well fitted curve in the direction sought with a large enough effect; inconclusive = small, poorly fitted or top-dose-only effect, or another doubt; inactive = no such curve, though single readings can be large; an effect the other way counts as inactive or inconclusive. Unless noted, % is set by controls: 0 for no effect and ±100 for the full control effect.

SMILES	HT1080-NT tox	IL-1B inflam inh	HT1080 IDH1KD tx	KB-V1 MDR tox	KB-3-1 tox
C[C@]12CC[C@@H](O)CC1=CCC1C2CC[C@@]2(C)C1CC[C@@H]2N (stereo partly drawn)	7.2%	11.7	14.3%	i	i
COc1ccc(CCNCc2cccn2C)cc1OC	-1.1%	-4.7	1.9%	i	i
COC(=O)C1=C(c2ccccc2OCc2ccccc2)C[C@@H]2CC[C@H]1N2C(=O)NCc1ccc(F)cc1	-21.6%	?	?	18.4µM*	20.6µM*
COc1ccc(-n2nnnc2C(c2cccs2)N2CCC3(CC2)C(=O)NCN3c2ccccc2)cc1 (stereo not drawn)	?	-56.6*	?	?	i
CC[C@]12C=CCN3CCC4(c5cc(Br)c(OC)cc5N(C)C4[C@@](O)(C(=O)OC)[C@@H]1OC(C)=O)C32 (stereo partly drawn)	-11.7%	0.5	2.4%	i	i
CN(C)Cc1c[nH]c2cc([N+](=O)[O-])ccc12	4.7%	-6.2	-9.2%	i	i
COC(=O)C12CCc3c(ccc4cc(OC)ccc34)C1=CC(=O)C2 (stereo not drawn)	11.7%	-1.8	2.2%	20.6µM*	?
CC(=O)Cc1c[nH]c2ccccc12	·	·	·	i	i
CSCCC(c1nnnn1Cc1ccccc1)N1CCC2(CC1)C(=O)NCN2c1ccccc1 (stereo not drawn)	?	0.0	-18.1%	14.6µM*	i
O=C1CN=C(c2ccccc2)c2cc(Cl)ccc2N1	-14.7%	-13.6	-0.6%	i	i
CCOc1cc2c(cc1OCC)-n1cccc1C(c1ccc(C(C)C)cc1)NC2 (stereo not drawn)	16.4µM*	-94.1*	20.6µM*	?	?
O=Cc1cn(Cc2ccc(Br)cc2)c2ccccc12	-14.9%	-13.5	-11.8%	?	10.3µM*
COc1ccc(-n2nnnc2C(CCc2ccccc2)N2CCC3(CC2)C(=O)NCN3c2ccccc2)cc1 (stereo not drawn)	?	-67.1*	?	?	?
CC12CC[C@H]3[C@@H](CCC4(O)C[C@H](O)CCC34/C=N/NC(=O)c3ccccc3[N+](=O)[O-])C1(O)CCC2C1=CC(=O)OC1 (stereo partly drawn)	?	?	?	?	9.2µM*
O=C(/C=C/c1ccc2c(c1)OCO2)c1c(O)n(CCC2=CCCCC2)c(=O)[nH]c1=O	6.5%	0.4	3.2%	7.31µM*	?
CCOC(=O)c1cnc(SCc2ccc(Cl)c(Cl)c2)nc1N1CC1	?	-14.4	9.2µM*	8.2µM*	i
CN(C)c1ccccc1	10.8%	4.7	-5.0%	i	i
O=c1[nH]c2ccccc2n1C1CCN(C(c2nnnn2C2CCCC2)C2CC2)CC1 (stereo not drawn)	13.1%	-2.6	11.8%	i	i
CN(C)CCC=C1c2ccccc2CCc2ccccc21	?	?	23.1µM*	20.6µM*	i
CCOC(=O)N1CCC(NC(=O)CCc2nc(C3=CCN(C)CC3)no2)CC1	7.2%	-62.6*!	16.9%	i	i
CN1CCc2cccc3c2[C@H]1Cc1ccc(O)c(O)c1-3	20.6µM*!	-8.7	32.6µM*	?	?
CCc1ccc(-c2cc(C(F)(F)F)n3nc(C(=O)Nc4c(C)nn(Cc5ccc(F)cc5)c4C)cc3n2)s1	6.2%	?	?	?	?
N#Cc1c(N)nc(SCc2ccncc2)c(C#N)c1-c1cccs1	?	-50.9*	?	i	i
O=c1[nH]c2ccccc2n1C1CCN(C(c2nnnn2Cc2ccccc2)C2CC2)CC1 (stereo not drawn)	?	-4.7	20.6µM*	?	i
CN1CSC(=S)N(C)C1	-4.0%	-95.4*	-4.9%	?	?
SMILES	HT1080-NT tox	IL-1B inflam inh	HT1080 IDH1KD tx	KB-V1 MDR tox	KB-3-1 tox
CC12CC[C@H]3[C@@H](CCC4(O)C[C@H](O)CCC34/C=N/NC(=O)Cc3ccccc3)C1(O)CCC2C1=CC(=O)OC1 (stereo partly drawn)	?	-3.9	?	i	i
O=C(CCCCCCCCCCC(=O)NCc1cccnc1)NCc1cccnc1	?	39.0	4.61µM*	?	?
CCC1CN2CCc3cc(OC)c(OC)cc3C2CC1CC1NCCc2c1[nH]c1ccc(O)cc21 (stereo not drawn)	0.411µM*	-101.3*	0.184µM*	i	0.411µM*
CC(=O)NC1=C(N2CC2C)C(=O)C(NC(C)=O)=C(N2CC2C)C1=O (stereo not drawn)	-1.5%	2.2	-14.5%	i	i
COc1ccc(-[n+]2c(-c3ccccc3)cc(-c3ccc(C)cc3)cc2-c2ccccc2)cc1	4.61µM*	-93.7*	2.59µM*	i	2.59µM*
COC(=O)c1cn(C(=O)c2cccc3ccccc23)c2ccccc12	11.6µM*	71.0	13µM*	?	?
CC1(C)CC2CCC(O)C2C(CCO)N1 (stereo not drawn)	1.9%	4.4	4.0%	·	·
CSCCC(NC(=O)CCC(=O)OC1CC[C@H]2[C@@H]3CC[C@H]4CC(=O)CC[C@]4(C)[C@H]3CC[C@]12C)C(=O)O (stereo partly drawn)	0.5%	-8.4	10.3%	i	i
CC[C@H](C)[C@@H](C(=O)N1CCCC1c1nccs1)N(C)C(=O)[C@H](CC(C)C)N(C)C(=O)[C@H](Cc1ccc(OC)cc1)N(C)C(=O)/C=C(\C)OC (stereo partly drawn)	-3.7%	73.1	-6.0%	i	i
CN1C(=O)/C(=C/c2ccc(Cl)s2)C(=O)NC1=S	?	-97.3*	?	i	i
CCC1(c2ccc(N)cc2)CCC(=O)NC1=O (stereo not drawn)	?	31.9	10.3%	i	i
